In PubChem BioAssay (Tox21):
Results filed as inconclusive are left out. Calls of active or inactive are those of the source. Calls come from the whole dose curve.

What was measured:
[1] = molecular target: Acetylcholinesterase (Homo sapiens) (UniProt P22303); assay: Acetylcholinesterase (AChE) small molecule antagonists: colormetric cell-based qHTS assay (AID 1347395); note: nearly all actives have a fitted effect of over 30% in size
Summary of the method: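 SH-SY5Y cells attached overnight, exposed to compound 30 min at 37 C, then given DTNB/acetylthiocholine; after 90 min at 37 C, colorimetric thiocholine read gives cellular AChE activity.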

[2] = molecular target: Acetylcholinesterase (Homo sapiens) (UniProt P22303); assay: Acetylcholinesterase (AChE) small molecule antagonists: enzyme-based qHTS assay (AID 1347397); conditions: Potency: AChE enzyme activity inhibition; outcome: AChE enzyme activity inhibition; note: nearly all actives have a fitted effect of over 55% in size
Summary of the method: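 Colorimetric DTNB readout of acetylthiocholine hydrolysis, 10 min at room temperature, after 30 min room-temperature exposure of 50 mU/mL recombinant human enzyme to compound; DMSO vehicle control.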

[3] = molecular target: Acetylcholinesterase (Homo sapiens) (UniProt P22303); assay: Acetylcholinesterase (AChE) small molecule antagonists: fluorescence cell-based qHTS assay (AID 1347398); conditions: Potency: AChE activity; outcome: AChE activity; note: nearly all actives have a fitted effect of over 50% in size
Summary of the method: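 Cellular AChE activity read as thiocholine from acetylthiocholine hydrolysis, detected by Thiolite Green fluorescence at 490/520 nm after 40 min at room temperature. Compounds were pre-incubated 30 min at 37 C on adherent SH-SY5Y cells.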

[4] = molecular target: Acetylcholinesterase (Homo sapiens) (UniProt P22303); assay: Acetylcholinesterase (AChE) small molecule antagonists: enzyme-based qHTS assay with human liver microsomes (AID 1347399); conditions: Potency: qHTS inhibition; outcome: qHTS inhibition; note: nearly all actives have a fitted effect of over 60% in size
Summary of the method: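 Recombinant human AChE (50 mU/mL in the enzyme mix) and human liver microsomes (0.25 mg/mL final) were preincubated with compound and NADPH (0.25 mg/mL final) for 30 min at 37 C. Acetylthiocholine/DTNB was then added; thiocholine was read colorimetrically after 10 min at room temperature.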
% is set by controls: 0 for no effect and ±100 for the full control effect.

Acetylcholinesterase (Homo sapiens), sequence (P22303 whole entry, looked up): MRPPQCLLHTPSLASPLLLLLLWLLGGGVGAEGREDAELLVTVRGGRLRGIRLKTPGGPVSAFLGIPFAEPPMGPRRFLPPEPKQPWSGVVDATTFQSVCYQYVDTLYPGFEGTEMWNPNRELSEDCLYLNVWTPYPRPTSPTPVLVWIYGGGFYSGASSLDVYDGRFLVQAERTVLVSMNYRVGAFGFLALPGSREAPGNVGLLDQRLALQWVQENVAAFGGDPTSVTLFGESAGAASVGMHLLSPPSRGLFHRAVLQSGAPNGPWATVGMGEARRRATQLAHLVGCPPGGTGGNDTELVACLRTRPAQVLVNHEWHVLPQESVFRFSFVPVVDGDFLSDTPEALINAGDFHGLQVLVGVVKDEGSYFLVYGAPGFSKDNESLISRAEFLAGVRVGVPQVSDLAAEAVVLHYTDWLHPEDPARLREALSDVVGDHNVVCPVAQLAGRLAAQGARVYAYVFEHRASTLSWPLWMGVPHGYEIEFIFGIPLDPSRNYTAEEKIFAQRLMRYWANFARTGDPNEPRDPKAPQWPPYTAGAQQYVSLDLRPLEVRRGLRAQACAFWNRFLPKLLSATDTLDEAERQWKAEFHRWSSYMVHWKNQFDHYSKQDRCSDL

COc1ccc([C@@H]2Sc3ccccc3NC(=O)[C@@H]2O)cc1
inactive: Potency [1] | Potency [2] | Potency [3] | Potency [4]

c1coc(Cn2cccc2)c1
inactive: Potency [1] | Potency [2] | Potency [3] | Potency [4]

Cc1ccc(=O)n(-c2ccccc2)c1
inactive: Potency [1] | Potency [2] | Potency [3] | Potency [4]

O=Cc1cccc(Br)c1
inactive: Potency [1] | Potency [2] | Potency [3] | Potency [4]

Cc1c(C(=O)NCCO)[n+](=O)c2ccccc2n1[O-]
inactive: Potency [1] | Potency [2] | Potency [3] | Potency [4]

C=C(C)[C@@H]1CCC2=CCC[C@@H](C)[C@]2(C)C1
inactive: Potency [1] | Potency [2] | Potency [3] | Potency [4]

Cc1[nH]cnc1-c1ccc(Cl)cc1
inactive: Potency [1] | Potency [2] | Potency [3] | Potency [4]

CCCCCCCCCCCC(C)=O
inactive: Potency [1] | Potency [2] | Potency [3] | Potency [4]

Nc1cccc(S(=O)(=O)O)c1
inactive: Potency [1] | Potency [2] | Potency [3] | Potency [4]

C=C1CC[C@H]2O[C@]2(C)CC[C@@H]2[C@@H]1CC2(C)C
inactive: Potency [1] | Potency [2] | Potency [3] | Potency [4]

CC(CO)CO
inactive: Potency [1] | Potency [2] | Potency [3] | Potency [4]

NCCCNCCSP(=O)(O)O
inactive: activity, negative = inhibition [1] 2.88% [at 10.5 µM] | activity change, negative = inhibition [2] -0.97% [at 10.5 µM] | activity change, negative = inhibition [3] 1.49% [at 10.5 µM] | activity change, negative = inhibition [4] 5.32% [at 10.5 µM]

N#Cc1cscn1
inactive: Potency [1] | Potency [2] | Potency [3] | Potency [4]

CC(C)SCc1ccco1
inactive: Potency [1] | Potency [2] | Potency [3] | Potency [4]

C#CCOC(=O)[C@@H](C)Oc1ccc(Oc2ncc(Cl)cc2F)cc1
inactive: Potency [1] | Potency [2] | Potency [3] | Potency [4]

CCCCOC(=O)[C@@H](C)Oc1ccc(Oc2ccc(C(F)(F)F)cn2)cc1
inactive: Potency [1] | Potency [2] | Potency [3] | Potency [4]

CCCC(=O)O[C@]1(C(=O)CCl)[C@@H](C)C[C@H]2[C@@H]3CCC4=CC(=O)C=C[C@]4(C)[C@@]3(F)C(=O)C[C@@]21C
inactive: Potency [1] | Potency [2] | Potency [3] | Potency [4]

CC(C)=CCNc1ncnc2c1ncn2[C@@H]1O[C@H](CO)[C@@H](O)[C@H]1O
inactive: Potency [1] | Potency [2] | Potency [3] | Potency [4]

CCCCCCOC(=O)CC
inactive: Potency [1] | Potency [2] | Potency [3] | Potency [4]

CCCCCCCCc1ccc(S(=O)(=O)O)cc1
inactive: Potency [1] | Potency [2] | Potency [3] | Potency [4]

Nc1nc(CC(=O)O)cs1
inactive: Potency [1] | Potency [2] | Potency [3] | Potency [4]

CCC(CO)(CO)COCC(CC)(CO)CO
inactive: Potency [1] | Potency [2] | Potency [3] | Potency [4]

O=C(O)C(=O)Cc1c[nH]c2ccccc12
inactive: Potency [1] | Potency [2] | Potency [3] | Potency [4]

CC1=CP(=O)(c2ccccc2)CC1 (stereo unspecified)
inactive: Potency [1] | Potency [2] | Potency [3] | Potency [4]

CCn1c(=O)c2c(nc(/C=C/c3ccc(OC)c(OC)c3)n2C)n(CC)c1=O
inactive: Potency [1] | Potency [2] | Potency [3] | Potency [4]

CCCCCO
inactive: Potency [1] | Potency [2] | Potency [3] | Potency [4]

OC[C@H]1O[C@@H]2O[C@H]3[C@H](O)[C@@H](O)[C@@H](O[C@H]4[C@H](O)[C@@H](O)[C@@H](O[C@H]5[C@H](O)[C@@H](O)[C@@H](O[C@H]6[C@H](O)[C@@H](O)[C@@H](O[C@H]7[C@H](O)[C@@H](O)[C@@H](O[C@H]8[C@H](O)[C@@H](O)[C@@H](O[C@H]9[C@H](O)[C@@H](O)[C@@H](O[C@H]1[C@H](O)[C@H]2O)O[C@@H]9CO)O[C@@H]8CO)O[C@@H]7CO)O[C@@H]6CO)O[C@@H]5CO)O[C@@H]4CO)O[C@@H]3CO
inactive: Potency [1] | Potency [2] | Potency [3] | Potency [4]

C1CCCCCCCCCCC1
inactive: activity, negative = inhibition [1] -0.403% [at 23.6 µM] | activity change, negative = inhibition [2] 0.515% [at 23.6 µM] | activity change, negative = inhibition [3] 7.82% [at 23.8 µM] | activity change, negative = inhibition [4] -0.0559% [at 23.6 µM]

FC(F)(F)C(F)(F)C(F)(F)C(F)(F)C(F)(F)C(F)(F)C(F)(F)C(F)(F)Br
inactive: Potency [1] | Potency [2] | Potency [3] | Potency [4]

CC(C)C(O)C(C)(C)CO (stereo unspecified)
inactive: Potency [1] | Potency [2] | Potency [3] | Potency [4]

Cc1ccccc1S
inactive: Potency [1] | Potency [2] | Potency [3] | Potency [4]

CCN1CCOCC1
inactive: Potency [1] | Potency [2] | Potency [3] | Potency [4]

CC(C)(C)C(=O)OCOC(=O)C1N2C(=O)CC2S(=O)(=O)C1(C)C (stereo unspecified)
inactive: Potency [1] | Potency [2] | Potency [3] | Potency [4]

CCOC(=O)N1CCC(Nc2ccc(Cl)cc2N)CC1
inactive: Potency [1] | Potency [2] | Potency [3] | Potency [4]
